For some of these results: Results with a measured potency or affinity are listed apart.

Holding throughout (parameters): scale not given: direction of the effect not stated beside the values
In assay [1] the target is Protein translocase subunit SecA (Escherichia coli (strain K12)) (UniProt P10408). Description: Assay to Identify E. coli SecA ATPase Inhibitors. The class given is functional. Conditions: 30 µM.
For assay [2], the target named is T1, Ubiquitin-activating enzyme e1, putative (Leishmania donovani (strain BPK282A1)) (UniProt E9BSI1).
T1 sequence (whole entry): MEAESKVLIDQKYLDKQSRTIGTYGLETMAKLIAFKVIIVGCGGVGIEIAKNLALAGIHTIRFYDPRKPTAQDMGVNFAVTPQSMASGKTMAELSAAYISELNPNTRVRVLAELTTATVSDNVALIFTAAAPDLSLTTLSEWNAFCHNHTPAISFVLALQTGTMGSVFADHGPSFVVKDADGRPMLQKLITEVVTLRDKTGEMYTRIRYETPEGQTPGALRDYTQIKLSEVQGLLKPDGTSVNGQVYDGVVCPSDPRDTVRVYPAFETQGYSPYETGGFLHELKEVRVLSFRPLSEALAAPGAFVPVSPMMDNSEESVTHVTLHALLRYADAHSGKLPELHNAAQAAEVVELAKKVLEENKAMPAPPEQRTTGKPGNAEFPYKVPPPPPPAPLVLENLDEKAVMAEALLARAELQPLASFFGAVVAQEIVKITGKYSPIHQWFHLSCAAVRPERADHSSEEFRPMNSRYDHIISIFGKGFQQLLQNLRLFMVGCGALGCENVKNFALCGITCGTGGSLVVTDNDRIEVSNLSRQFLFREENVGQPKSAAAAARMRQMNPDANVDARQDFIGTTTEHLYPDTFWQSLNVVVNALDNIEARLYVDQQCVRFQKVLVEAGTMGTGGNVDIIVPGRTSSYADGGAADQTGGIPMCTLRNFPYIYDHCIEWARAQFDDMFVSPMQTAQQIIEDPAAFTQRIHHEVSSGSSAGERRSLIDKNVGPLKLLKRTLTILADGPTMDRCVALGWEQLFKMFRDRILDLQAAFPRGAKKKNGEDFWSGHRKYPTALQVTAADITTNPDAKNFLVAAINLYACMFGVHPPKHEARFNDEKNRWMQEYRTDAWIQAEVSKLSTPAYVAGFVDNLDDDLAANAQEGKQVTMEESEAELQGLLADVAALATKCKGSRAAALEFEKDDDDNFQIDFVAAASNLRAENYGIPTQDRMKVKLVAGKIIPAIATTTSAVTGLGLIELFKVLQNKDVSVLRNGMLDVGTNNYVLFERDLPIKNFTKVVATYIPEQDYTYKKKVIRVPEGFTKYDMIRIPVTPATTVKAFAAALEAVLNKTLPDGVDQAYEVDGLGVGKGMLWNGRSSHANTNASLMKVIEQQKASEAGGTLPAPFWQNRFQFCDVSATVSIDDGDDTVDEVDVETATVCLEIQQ
Description: Leishmania donovani Ubiquitin Activating Enzyme (LdE1). Conditions: 30 µM. Format: functional.

The target in assay [3] is AMP-activated protein kinase, AMPK (Homo sapiens) (UniProt P54646+O43741+P54619+Q9UGJ0+Q9Y478+Q13131+Q9UGI9). Put plainly: AMP-dependent Kinase enzyme assay. An in vitro enzyme assay that detects ADP turnover that is directly proportional to AMPK activity. This uses naive AMPK that is activated during the assay with MK-8722. Format: functional. Conditions: 30 µM.
Assay [4] addresses Sialic acid-binding Ig-like lectin 9 (Homo sapiens) (UniProt Q9Y336). Put plainly: Hs-Siglec9 ALPHAscreen SOP 20170721. Conditions: 10 µM.
In another assay the test system is Trypanosoma cruzi. Description: Trypanosoma cruzi phosphomannomutase and mannose-1-phosphate guanylyltransferase assay. The class given is functional. As to conditions: 10 µM.
Assay [5] addresses T2, Arginase-2, mitochondrial (Homo sapiens) (UniProt P78540).
T2 sequence (whole entry): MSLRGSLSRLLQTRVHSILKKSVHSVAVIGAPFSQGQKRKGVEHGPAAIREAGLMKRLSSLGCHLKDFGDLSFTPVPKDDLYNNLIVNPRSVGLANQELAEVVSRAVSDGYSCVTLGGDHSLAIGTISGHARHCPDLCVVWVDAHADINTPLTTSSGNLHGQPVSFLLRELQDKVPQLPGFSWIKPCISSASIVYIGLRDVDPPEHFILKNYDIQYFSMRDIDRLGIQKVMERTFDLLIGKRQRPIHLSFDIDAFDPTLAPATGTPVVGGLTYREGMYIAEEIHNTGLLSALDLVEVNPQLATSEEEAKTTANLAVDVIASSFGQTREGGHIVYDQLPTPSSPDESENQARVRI
Put plainly: in vitro enzyme assay to detect the production of urea directly proportional to the activity of Arginase II. Further: in the data most compounds retested in dose-response had high values. Format: functional. Conditions: 33.3 µM.

For assay [6], the target named is T3, Proteasome subunit beta (Trypanosoma cruzi) (UniProt O96673).
T3 sequence (whole entry): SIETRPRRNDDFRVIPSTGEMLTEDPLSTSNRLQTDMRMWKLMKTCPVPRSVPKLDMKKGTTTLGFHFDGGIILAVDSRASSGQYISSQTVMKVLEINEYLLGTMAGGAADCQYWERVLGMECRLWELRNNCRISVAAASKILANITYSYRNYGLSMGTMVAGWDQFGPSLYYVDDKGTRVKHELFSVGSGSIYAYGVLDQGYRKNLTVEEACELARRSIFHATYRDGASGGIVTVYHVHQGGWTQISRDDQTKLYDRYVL
Put plainly: Trypanosoma cruzi proteasome chymotrypsin-like activity (TcProtChymo) assay. Further: in the data most compounds retested in dose-response had high values. As to conditions: 9.37 µM. The class given is functional.

The species entered for another assay is Homo sapiens. Description: To identify inhibition of the IFN signalling (Jak-Stat) pathway via expression of an eGFP reporter gene under the control of an IFN-stimulated response element (ISRE) containing MxA promoter. Format: functional. Conditions: 30 µM. A general note: A reporter such as luciferase makes a cellular process visible.
In assay [7] the target is T4, Tyrosyl-tRNA synthetase, putative (Trypanosoma cruzi (strain CL Brener)) (UniProt Q4DSP6).
T4 sequence (whole entry): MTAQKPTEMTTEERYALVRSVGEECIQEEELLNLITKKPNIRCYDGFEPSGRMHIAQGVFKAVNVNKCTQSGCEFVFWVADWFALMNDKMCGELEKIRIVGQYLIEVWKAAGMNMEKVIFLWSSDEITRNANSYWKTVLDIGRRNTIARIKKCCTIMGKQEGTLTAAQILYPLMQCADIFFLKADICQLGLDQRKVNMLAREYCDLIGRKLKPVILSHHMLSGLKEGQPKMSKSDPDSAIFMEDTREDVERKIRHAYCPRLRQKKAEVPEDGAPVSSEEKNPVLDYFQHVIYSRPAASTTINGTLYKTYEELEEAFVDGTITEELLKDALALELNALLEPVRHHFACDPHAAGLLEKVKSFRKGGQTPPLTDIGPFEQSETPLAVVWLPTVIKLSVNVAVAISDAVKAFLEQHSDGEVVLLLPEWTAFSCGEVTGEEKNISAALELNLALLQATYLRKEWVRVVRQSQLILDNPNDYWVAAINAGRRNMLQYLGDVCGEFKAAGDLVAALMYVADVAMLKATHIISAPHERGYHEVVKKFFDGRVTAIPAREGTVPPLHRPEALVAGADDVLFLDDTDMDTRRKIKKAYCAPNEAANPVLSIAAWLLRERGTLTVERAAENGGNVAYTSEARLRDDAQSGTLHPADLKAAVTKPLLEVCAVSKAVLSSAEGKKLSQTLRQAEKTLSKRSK
Put plainly: Trypanosoma cruzi tyrosyl tRNA synthetase (TcYRS) _High Tyrosine SOP. Further: in the data most compounds retested in dose-response had high values. Format: functional. As to conditions: 30 µM.

For assay [8], the target named is T4, Tyrosyl-tRNA synthetase, putative (Trypanosoma cruzi (strain CL Brener)). Put plainly: Trypanosoma cruzi tyrosyl tRNA synthetase (TcYRS) SOP. Conditions: 30 µM. Format: functional.
For assay [9], the target named is Chromo domain-containing protein 1 (Saccharomyces cerevisiae (strain ATCC 204508 / S288c) (Baker's yeast)) (UniProt P32657). Put plainly: ScCHD-1 Enzyme Inhibition Assay. Further: in the data most compounds retested in dose-response had high values. The class given is functional. As to conditions: 30 µM.
Chromo domain-containing protein 1 (Saccharomyces cerevisiae (strain ATCC 204508 / S288c) (Baker's yeast)), sequence (P32657 whole entry, the tested form may be a part): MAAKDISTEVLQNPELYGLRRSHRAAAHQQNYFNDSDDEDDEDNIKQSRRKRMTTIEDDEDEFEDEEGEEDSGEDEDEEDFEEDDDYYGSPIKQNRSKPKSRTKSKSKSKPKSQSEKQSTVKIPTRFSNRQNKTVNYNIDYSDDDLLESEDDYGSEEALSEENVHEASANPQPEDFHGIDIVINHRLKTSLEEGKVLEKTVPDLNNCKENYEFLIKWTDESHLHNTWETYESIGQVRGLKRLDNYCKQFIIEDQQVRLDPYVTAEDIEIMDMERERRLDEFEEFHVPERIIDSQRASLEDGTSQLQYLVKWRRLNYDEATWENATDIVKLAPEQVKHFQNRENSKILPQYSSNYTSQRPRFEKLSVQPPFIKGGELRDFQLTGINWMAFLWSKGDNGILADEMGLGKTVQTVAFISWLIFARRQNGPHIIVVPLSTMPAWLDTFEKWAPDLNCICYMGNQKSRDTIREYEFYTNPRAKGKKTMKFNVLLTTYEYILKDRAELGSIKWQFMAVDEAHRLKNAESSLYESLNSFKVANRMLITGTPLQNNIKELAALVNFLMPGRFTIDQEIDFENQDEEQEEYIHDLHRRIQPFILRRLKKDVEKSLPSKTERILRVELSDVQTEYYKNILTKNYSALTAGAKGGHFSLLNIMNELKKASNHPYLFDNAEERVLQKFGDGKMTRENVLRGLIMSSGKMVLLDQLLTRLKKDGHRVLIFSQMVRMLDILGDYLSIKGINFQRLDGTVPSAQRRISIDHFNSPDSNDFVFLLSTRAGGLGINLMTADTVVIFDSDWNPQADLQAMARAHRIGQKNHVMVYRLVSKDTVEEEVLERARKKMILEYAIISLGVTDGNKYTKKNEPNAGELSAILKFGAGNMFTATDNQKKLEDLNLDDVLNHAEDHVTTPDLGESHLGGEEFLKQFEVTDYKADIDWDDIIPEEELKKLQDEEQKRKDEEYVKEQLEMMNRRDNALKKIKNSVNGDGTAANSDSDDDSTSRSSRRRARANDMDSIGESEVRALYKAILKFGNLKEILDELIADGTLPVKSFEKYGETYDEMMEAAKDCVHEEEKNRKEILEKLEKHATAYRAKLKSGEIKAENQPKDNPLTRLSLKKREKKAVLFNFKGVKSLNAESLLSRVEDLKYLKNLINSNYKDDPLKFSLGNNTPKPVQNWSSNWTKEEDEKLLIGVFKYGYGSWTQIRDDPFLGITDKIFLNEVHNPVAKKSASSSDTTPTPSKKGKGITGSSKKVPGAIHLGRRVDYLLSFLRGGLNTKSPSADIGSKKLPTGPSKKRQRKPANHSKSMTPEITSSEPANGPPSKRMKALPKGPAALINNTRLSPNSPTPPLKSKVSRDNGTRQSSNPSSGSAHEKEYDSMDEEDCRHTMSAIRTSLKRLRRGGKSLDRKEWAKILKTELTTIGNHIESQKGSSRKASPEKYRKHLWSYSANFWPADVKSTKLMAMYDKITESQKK

Sialic acid-binding Ig-like lectin 9 (Homo sapiens), sequence (Q9Y336 whole entry): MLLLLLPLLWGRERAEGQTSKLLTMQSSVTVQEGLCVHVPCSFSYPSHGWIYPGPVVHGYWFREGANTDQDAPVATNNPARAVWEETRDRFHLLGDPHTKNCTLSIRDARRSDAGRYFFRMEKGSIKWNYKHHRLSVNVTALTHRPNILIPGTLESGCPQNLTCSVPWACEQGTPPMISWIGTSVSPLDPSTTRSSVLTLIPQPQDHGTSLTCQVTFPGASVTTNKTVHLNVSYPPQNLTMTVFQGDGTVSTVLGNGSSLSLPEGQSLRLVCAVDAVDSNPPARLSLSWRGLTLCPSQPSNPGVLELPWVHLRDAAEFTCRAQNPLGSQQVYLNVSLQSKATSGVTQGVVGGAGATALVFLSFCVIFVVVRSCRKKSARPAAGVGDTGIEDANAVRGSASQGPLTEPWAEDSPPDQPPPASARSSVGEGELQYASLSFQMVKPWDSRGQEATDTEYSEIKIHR
Protein translocase subunit SecA (Escherichia coli (strain K12)), sequence (P10408 whole entry): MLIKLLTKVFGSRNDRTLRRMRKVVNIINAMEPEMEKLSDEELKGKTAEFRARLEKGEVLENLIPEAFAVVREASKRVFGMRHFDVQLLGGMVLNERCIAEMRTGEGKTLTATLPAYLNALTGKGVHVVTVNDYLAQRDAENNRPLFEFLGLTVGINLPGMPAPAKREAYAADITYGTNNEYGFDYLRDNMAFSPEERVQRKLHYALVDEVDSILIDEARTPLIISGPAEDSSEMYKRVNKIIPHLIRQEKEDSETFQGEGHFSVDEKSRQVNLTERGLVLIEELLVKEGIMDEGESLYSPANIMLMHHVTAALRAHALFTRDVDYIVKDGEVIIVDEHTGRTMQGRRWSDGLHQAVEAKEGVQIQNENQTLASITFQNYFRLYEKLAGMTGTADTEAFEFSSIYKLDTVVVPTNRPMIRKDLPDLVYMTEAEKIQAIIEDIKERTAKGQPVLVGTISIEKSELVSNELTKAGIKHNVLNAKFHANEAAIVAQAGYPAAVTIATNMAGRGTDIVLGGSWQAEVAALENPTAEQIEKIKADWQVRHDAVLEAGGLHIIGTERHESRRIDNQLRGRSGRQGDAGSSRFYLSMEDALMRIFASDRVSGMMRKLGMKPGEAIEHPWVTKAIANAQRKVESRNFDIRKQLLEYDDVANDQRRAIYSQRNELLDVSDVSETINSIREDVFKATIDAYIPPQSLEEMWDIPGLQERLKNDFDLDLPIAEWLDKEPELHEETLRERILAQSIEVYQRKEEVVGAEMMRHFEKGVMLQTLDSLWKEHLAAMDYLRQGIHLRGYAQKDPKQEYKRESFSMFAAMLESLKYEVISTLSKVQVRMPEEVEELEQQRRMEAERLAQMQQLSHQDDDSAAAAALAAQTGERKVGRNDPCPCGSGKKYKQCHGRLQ

For `CCn1nccc1CNC(=O)C1CC1`, the Percent Effect was -5.07% in assay [1]; 10.4% in [2]; -0.00833% in assay [3]; 7.25% in [4]; 5.61% in the assay on Trypanosoma cruzi; -4.14% in assay [5]. Moreover, the Percent Effect in assay [6] is 10.7%; in the assay filed under Homo sapiens, -23.9%; in assay [7] it was 8.6%; in assay [8], 18.5%; in assay [9] it was 132%.

For the compound `CC(C)n1cc(CN2CCCN(C(=O)c3cc(Cl)c[nH]3)CC2)cn1`, the Percent Effect in [1] was -2.91%; in assay [2] it was 10.8%; in assay [3], -4.13%; in [4], 15.8%; in the assay with Trypanosoma cruzi, 1.23%; in assay [5] it was -4.41%. Also, the Percent Effect in assay [6] was 0.36%; in the assay filed under Homo sapiens, 15.2%; in assay [7], 2.46%; in assay [8], 13.6%; in assay [9] it was -8.52%.

`O=C(CCCn1cncn1)NC1(c2ccccc2)CCC1`: the Percent Effect was -7.52% in [1]; 7.79% in [2]; 1.86% in assay [3]; 8.16% in assay [4]; -6% in the assay on Trypanosoma cruzi; -11% in [5]. Further, the Percent Effect in assay [6] is 13.6%; in the assay listed under Homo sapiens, 15.5%; in [7], 3.23%; in [8] it was 11.1%; in assay [9] it was -1%.

Consider `CN(CCc1ccccn1)S(=O)(=O)N1CCCC1c1ccco1` (stereo unspecified), for which the Percent Effect in assay [1] was 0.19%; in [2], 16.2%; in assay [3], 2.74%; in assay [4], -10.8%; in the assay on Trypanosoma cruzi, -9.94%; in assay [5] it was 4.25%. In addition, the Percent Effect in assay [6] is 13.1%; in the assay filed under Homo sapiens, 17.6%; in [7], 6.93%; in assay [8], 11%; in assay [9] it was -5.75%.

Regarding `Cc1ccc(CC2CCCN2CC(=O)NCc2ccccn2)cc1` (stereo unspecified), the Percent Effect was -7.47% in assay [1]; -5.26% in assay [2]; -11.2% in [3]; 3.27% in assay [4]; -1.66% in the assay on Trypanosoma cruzi; 2.37% in assay [5]. In addition, the Percent Effect in assay [6] is 8.53%; in the assay filed under Homo sapiens it was -4.78%; in assay [7], 7.45%; in assay [8] it was 13%; in assay [9], -2.14%.

Consider `Cc1nc(CN2C(=O)CCC23CCN(c2ncccn2)CC3)cs1`, for which the Percent Effect in [1] was -1.55%; in assay [2], 16%; in assay [3], -2.28%; in assay [4], 4.1%; in the assay on Trypanosoma cruzi, 5.02%; in [5], -54.7%. Further, the Percent Effect is 19.3% in assay [6]; -8.11% in the assay listed under Homo sapiens; 5.21% in assay [7]; 5% in assay [8]; -8.28% in assay [9].

For `N#Cc1ccc(CN2CCC(c3ccnn3CCO)CC2)cc1`, the Percent Effect in assay [1] was -4.87%; in [2], 10.5%; in assay [3], -3.54%; in assay [4], 2.96%; in the assay on Trypanosoma cruzi, 0.654%; in assay [5], -1.8%. Besides, the Percent Effect is -4.48% in [6]; 3.68% in the assay filed under Homo sapiens; 7.39% in assay [7]; 23.5% in assay [8]; -1.9% in assay [9].

As for `Cn1ccnc1CNC1CCCN(Cc2noc(C3CC3)n2)C1` (stereo unspecified), the Percent Effect in assay [1] is -1.62%; in assay [2], 0%; in assay [3], -11.6%; in assay [4] it was 4.95%; in the assay with Trypanosoma cruzi, 2.9%; in assay [5], 3.81%. The Percent Effect in assay [6] was 13.8%; in the assay filed under Homo sapiens, 1.96%; in [7], 10.1%; in assay [8], 17.1%; in [9], -3.57%.

Turning to `Cn1cc(CN2CCCN(C(=O)c3cc(Cl)cn3C)CC2)cn1`, the Percent Effect in assay [1] was -2.96%; in assay [2], 13.2%; in [3] it was -8.7%; in assay [4], -2.03%; with Trypanosoma cruzi it was -6.39%; in assay [5], -3.45%. Moreover, the Percent Effect in assay [6] is 20.6%; in the assay listed under Homo sapiens, 28%; in assay [7], 1.47%; in assay [8] it was 7.32%; in assay [9], -9.82%.

For the compound `O=c1ccc(-c2cccs2)nn1CN1CCCCCC1`, the Percent Effect was -4.24% in assay [1]; -4% in assay [2]; -3.16% in assay [3]; 2.9% in assay [4]; 3.54% with Trypanosoma cruzi; -3.35% in assay [5]. Also, the Percent Effect in assay [6] is 7.21%; in the assay listed under Homo sapiens, -1.68%; in assay [7], 7.41%; in assay [8] it was 10.3%; in assay [9], -5.05%.

Consider `O=C(NCc1ccncc1)N(Cc1ccccc1F)C1CC1`, for which the Percent Effect in [1] is -6.03%; in assay [2], 18.7%; in assay [3], -7.25%; in assay [4], 29.6%; with Trypanosoma cruzi, 10.2%; in assay [5], 51%. The Percent Effect in [6] was 17.1%; in the assay filed under Homo sapiens, 5.89%; in [7] it was 2.73%; in assay [8], 16.1%; in assay [9] it was -6.63%.

The values are drawn from ChEMBL document CHEMBL3988442, “University of Dundee, Small-Polar-MMV Screening Library” (2021).
